# In PubChem BioAssay (NCATS):
# “And” between values parts separate entries of the source, which are not always exact repeats. Identical values can stand only once. Unmarked numbers belong to inactive results. Results filed as inconclusive are left out. A call without a number means that no potency is given here. The source made the active and inactive calls. Unless noted, the call rests on the fitted dose curve; in most records, active means well fitted curve in the direction sought with a large enough effect; inconclusive means small, poorly fitted or top-dose-only effect, or another doubt; inactive means no such curve, though single readings can be large; an effect the other way counts as inactive or inconclusive.
# How the values were obtained:
# [1] = target: Cytochrome P450 3A4 (Homo sapiens) (UniProt P08684); assay: qHTS Assay for Inhibitors and Substrates of Cytochrome P450 3A4 (AID 884); settings: recombinant CYP3A4, Luciferin-PPXE luminescence; series mostly up to 57.1 µM; further: nearly all actives have a fitted effect of over 50% in size; further: potency means the concentration at half of the fitted maximal effect
# Sequence of Cytochrome P450 3A4 (Homo sapiens) (P08684 whole entry, looked up): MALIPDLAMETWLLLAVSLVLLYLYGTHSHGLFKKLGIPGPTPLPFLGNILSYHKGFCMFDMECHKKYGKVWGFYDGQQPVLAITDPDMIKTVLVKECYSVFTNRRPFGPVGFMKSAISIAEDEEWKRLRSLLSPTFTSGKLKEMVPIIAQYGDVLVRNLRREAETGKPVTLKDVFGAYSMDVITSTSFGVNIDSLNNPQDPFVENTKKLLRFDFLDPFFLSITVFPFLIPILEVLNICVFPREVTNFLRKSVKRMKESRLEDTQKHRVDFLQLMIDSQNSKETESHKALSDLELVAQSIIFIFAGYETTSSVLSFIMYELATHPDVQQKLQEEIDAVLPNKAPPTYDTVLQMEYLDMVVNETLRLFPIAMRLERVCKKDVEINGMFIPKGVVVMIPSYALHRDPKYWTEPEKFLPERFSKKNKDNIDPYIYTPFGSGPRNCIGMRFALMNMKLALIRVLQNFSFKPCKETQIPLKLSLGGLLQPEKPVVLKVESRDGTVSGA
# Summary of the method: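 20 nM human CYP3A4 with 25 uM Luciferin-PPXE (at KM) in 200 mM KPO4, preincubated 10 min with compound; NADPH regeneration started a 60 min RT reaction. Luciferin detected by luminescence, normalized to 57 uM ketoconazole as full inhibition.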
# [2] = MultiTox-Fluor Cytotoxicity Assay - LYMP1-001 - Live Cells (AID 947); settings: LYMP1-001 lymphoblastoid cells, live-cell protease fluorescence viability; series mostly up to 92.2 µM
# [3] = Cell Viability - LYMP2-004 (AID 966); settings: LYMP2-004 lymphoblastoid cell viability, qHTS; series mostly up to 92.2 µM; further: nearly all actives have a fitted effect of over 65% in size
# Summary of the method: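 Lymphoblastoid LYMP2-004 cells, 2500 per well, were preincubated for 5 hr and then treated with compound for 24 h at 37 C in complete medium. Viability was read as cellular ATP by CellTiter-Glo luminescence, and AC50 values were taken from Hill fits to concentration-response data.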
# [4] = Cell Viability - LYMP2-009 (AID 968); settings: LYMP2-009 lymphoblastoid cell viability; series mostly up to 92.2 µM; further: nearly all actives have a fitted effect of over 55% in size
# [5] = Cell Viability - LYMP2-012 (AID 982); settings: LYMP2-012 lymphoblastoid cell viability qHTS; series mostly up to 92.2 µM;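 further: cellular ATP by luciferase luminescence where a drop means cytotoxicity; cells exposed to compound for one day before reading; nearly all actives have a fitted effect of over 55% in size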
# [6] = qHTS assay for small molecule agonists of the antioxidant response element (ARE) signaling pathway (AID 651741; active means well fitted activation curve with a large enough effect in the signal ratio; the % refers to the signal ratio; further: potency means the concentration at half of the fitted maximal effect); settings: HepG2 ARE-bla reporter, beta-lactamase FRET ratio, 16 h; series mostly up to 96 µM
# Summary of the method: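 Compounds in DMSO are pinned onto HepG2 ARE-bla cells (2,000/well) that were preincubated 5 h; plates stay 16 h at 37 C, then beta-lactamase activity is detected with LiveBLAzer B/G substrate by fluorescence.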
# [7] = qHTS assay for small molecule antagonists of the retinoid-related orphan receptor gamma (ROR-gamma) signaling pathway - cell viability counter screen (AID 720652; active means well fitted curve in the direction sought with a large enough effect in the repeat runs; an effect the other way counts as inactive or inconclusive;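 further: compound exposure lasted 16 hr before ATP read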); settings: RORgamma reporter cell line viability counter screen; series mostly up to 92.2 µM
# Summary of the method: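 CHO cells carrying TET-inducible ROR and RORE-luciferase reporter, plated 5 hr, then dosed with compound plus doxycycline. After 16 hr at 37 C, viability read as intracellular ATP by CellTiter-Glo luminescence.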
# [8] = target: Estrogen receptor (Homo sapiens) (UniProt P03372); assay: qHTS assay for small molecule antagonists of estrogen receptor alpha signaling (AID 588513; active means well fitted curve in the direction sought with a large enough effect in the signal ratio, with a control signal flat, not every such curve was filed as active; the % refers to the signal ratio); settings: ER-alpha-UAS-bla HEK293, beta-lactamase ratio, antagonist mode; series mostly up to 76.9 µM
# Sequence of Estrogen receptor (Homo sapiens) (P03372 whole entry, looked up): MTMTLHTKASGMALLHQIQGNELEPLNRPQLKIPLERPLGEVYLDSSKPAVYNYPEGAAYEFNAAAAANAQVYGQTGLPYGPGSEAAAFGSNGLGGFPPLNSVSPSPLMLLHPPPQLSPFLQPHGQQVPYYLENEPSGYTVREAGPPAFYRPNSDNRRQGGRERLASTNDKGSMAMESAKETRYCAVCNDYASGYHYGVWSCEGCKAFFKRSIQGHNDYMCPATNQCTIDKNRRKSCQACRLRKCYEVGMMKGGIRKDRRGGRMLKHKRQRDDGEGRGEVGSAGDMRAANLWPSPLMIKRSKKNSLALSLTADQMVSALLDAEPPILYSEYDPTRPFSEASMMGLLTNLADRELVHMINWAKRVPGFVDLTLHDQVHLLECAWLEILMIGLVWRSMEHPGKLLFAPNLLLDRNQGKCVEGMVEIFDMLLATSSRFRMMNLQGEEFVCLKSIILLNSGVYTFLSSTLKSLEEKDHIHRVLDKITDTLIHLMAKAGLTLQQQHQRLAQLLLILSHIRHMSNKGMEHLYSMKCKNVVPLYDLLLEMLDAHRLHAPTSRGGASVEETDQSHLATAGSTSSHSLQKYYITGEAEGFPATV
# Summary of the method: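 Antagonist-mode qHTS in ER-alpha-UAS-bla HEK 293 cells: compound titration, 0.5nM estradiol for 18 h, CCF4 fluorescence, Hill-derived IC50.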
# [9] = target: Estrogen receptor (Homo sapiens) (UniProt P03372); assay: qHTS assay for small molecule agonists of estrogen receptor alpha signaling (AID 588514; calls by dose curve; further: nearly all actives have a fitted effect of over 70% in size); settings: ER-alpha-UAS-bla HEK293, beta-lactamase ratio, 18 h; series mostly up to 76.8 µM
# Summary of the method: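 ER-alpha-UAS-bla GripTite HEK293 cells, 5000/well in 2% charcoal/dextran-stripped FBS medium, treated with compound titrations 18 h at 37 C. CCF4 beta-lactamase read by fluorescence after 2 h RT; normalised to 20 nM 17-beta-estradiol (100%) and DMSO (0%), Hill fit for EC50 and efficacy.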
# [10] = target: Bile acid receptor (Homo sapiens) (UniProt Q96RI1); assay: qHTS assay for small molecule agonists of farnesoid X receptor signaling (AID 588527; calls by dose curve); settings: HEK293T FXR-UAS-bla, beta-lactamase ratio, 16 h; hits give high values
# Sequence of Bile acid receptor (Homo sapiens) (Q96RI1 whole entry, looked up): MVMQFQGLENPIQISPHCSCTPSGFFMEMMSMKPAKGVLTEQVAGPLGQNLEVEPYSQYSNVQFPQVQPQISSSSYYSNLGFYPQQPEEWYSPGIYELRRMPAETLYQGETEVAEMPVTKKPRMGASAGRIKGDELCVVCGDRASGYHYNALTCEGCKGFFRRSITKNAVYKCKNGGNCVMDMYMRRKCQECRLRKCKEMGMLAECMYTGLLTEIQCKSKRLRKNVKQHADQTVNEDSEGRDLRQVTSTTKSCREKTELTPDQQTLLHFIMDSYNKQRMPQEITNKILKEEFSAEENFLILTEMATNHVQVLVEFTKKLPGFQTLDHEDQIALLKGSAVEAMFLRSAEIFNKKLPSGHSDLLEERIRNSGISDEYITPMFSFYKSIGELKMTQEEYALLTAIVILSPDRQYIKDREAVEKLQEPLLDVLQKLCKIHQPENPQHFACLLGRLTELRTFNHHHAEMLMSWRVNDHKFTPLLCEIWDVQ
# Summary of the method: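 Agonist-mode beta-lactamase reporter in GeneBLAzer FXR-UAS-bla HEK293T cells, titration up to 92 uM, 16 h exposure at 37 C, CCF4 fluorescence. Response scaled to DMSO (0%) and 100 uM chenodeoxycholic acid (100%), then Hill-fitted for EC50 and efficacy.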
# [11] = target: Glucocorticoid receptor (Homo sapiens) (UniProt P04150); assay: qHTS assay for small molecule agonists of glucocorticoid receptor signaling (AID 588532; active means well fitted curve in the direction sought with a large enough effect in the signal ratio, with a control signal flat; the % refers to the signal ratio); settings: HeLa MMTV-bla, beta-lactamase ratio, agonist, 18 h; hits give high values; percent of dexamethasone control, DMSO zero
# Sequence of Glucocorticoid receptor (Homo sapiens) (P04150 whole entry, looked up): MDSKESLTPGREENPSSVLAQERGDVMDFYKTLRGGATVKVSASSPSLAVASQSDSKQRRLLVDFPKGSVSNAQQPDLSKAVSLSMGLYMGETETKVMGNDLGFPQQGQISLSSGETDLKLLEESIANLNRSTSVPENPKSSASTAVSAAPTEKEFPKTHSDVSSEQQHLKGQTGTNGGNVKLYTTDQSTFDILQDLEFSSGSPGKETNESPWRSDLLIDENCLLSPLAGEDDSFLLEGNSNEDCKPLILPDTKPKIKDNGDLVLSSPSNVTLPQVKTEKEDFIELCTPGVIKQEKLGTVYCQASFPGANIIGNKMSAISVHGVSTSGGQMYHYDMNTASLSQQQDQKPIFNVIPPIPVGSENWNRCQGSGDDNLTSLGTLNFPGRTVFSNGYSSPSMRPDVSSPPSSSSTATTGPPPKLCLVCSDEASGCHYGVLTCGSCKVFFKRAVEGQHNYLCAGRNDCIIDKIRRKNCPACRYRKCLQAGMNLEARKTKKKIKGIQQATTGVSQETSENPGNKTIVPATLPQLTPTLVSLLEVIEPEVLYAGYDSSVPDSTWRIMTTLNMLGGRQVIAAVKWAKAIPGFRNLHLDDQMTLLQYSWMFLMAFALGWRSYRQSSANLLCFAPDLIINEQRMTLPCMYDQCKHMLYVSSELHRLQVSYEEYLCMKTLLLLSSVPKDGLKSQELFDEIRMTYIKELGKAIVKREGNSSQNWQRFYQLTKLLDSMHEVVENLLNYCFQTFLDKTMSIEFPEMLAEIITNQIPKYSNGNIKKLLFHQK
# Summary of the method: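 MMTV-bla HeLa, beta-lactamase reporter; medium with 1% charcoal/dextran-stripped FBS; cpds up to 92 uM, 18 h, 37 C; CCF4 readout 460/530 nm; Hill fit → EC50, efficacy vs 0.1 uM dexamethasone = 100%.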
# [12] = target: Glucocorticoid receptor (Homo sapiens) (UniProt P04150); assay: qHTS assay for small molecule antagonists of glucocorticoid receptor signaling (AID 588533; active means well fitted inhibition curve with a large enough effect in the signal ratio, with a control signal flat, not every such curve was filed as active; the % refers to the signal ratio;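 further: cells stimulated with 2 nM dexamethasone as agonist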); settings: HeLa MMTV-bla, GRE beta-lactamase ratio, antagonist mode, 18 h; series mostly up to 76.8 µM
# Summary of the method: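 Antagonist-mode qHTS: compound titrations added to GRE-bla HeLa cells, then dexamethasone 2 nM final; 18 h, 37 C. CCF4 FRET fluorescence normalized to dexamethasone and DMSO; IC50 from Hill fit.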
# [13] = target: Peroxisome proliferator-activated receptor gamma (Homo sapiens) (UniProt P37231); assay: qHTS assay for small molecule agonists of peroxisome proliferator-activated receptor gamma signaling (AID 588536; active means well fitted curve in the direction sought with a large enough effect in the signal ratio, with a control signal flat, not every such curve was filed as active; the % refers to the signal ratio); settings: HEK293 PPARg-UAS-bla, beta-lactamase ratio, 16 h, percent of rosiglitazone response, DMSO as zero; series mostly up to 76.7 µM
# Sequence of Peroxisome proliferator-activated receptor gamma (Homo sapiens) (P37231 whole entry, looked up): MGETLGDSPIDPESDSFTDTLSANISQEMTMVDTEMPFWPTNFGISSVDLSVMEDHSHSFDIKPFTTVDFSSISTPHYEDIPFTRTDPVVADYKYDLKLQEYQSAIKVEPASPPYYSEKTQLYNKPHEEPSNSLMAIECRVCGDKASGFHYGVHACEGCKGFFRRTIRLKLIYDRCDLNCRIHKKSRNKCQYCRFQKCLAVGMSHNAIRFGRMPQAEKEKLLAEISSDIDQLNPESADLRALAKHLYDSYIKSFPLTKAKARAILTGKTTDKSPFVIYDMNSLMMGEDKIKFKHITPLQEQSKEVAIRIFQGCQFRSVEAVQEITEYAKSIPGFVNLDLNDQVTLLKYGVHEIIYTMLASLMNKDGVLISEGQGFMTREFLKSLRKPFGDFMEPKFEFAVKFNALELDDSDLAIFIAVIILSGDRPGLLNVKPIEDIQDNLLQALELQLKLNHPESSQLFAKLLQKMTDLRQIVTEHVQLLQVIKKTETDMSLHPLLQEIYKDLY
# Summary of the method: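 Ratiometric blue/green fluorescence (405 nm excitation; 460 and 530 nm emission) from CCF4-loaded HEK293 reporter cells serves as signal. Exposure to test compounds lasts 16 h at 37 C in medium containing 1% charcoal/dextran-treated serum.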
# [14] = target: Vitamin D3 receptor (Homo sapiens) (UniProt P11473); assay: qHTS assay for small molecule antagonists of vitamin D receptor signaling (AID 588541; calls by dose curve;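 further: receptor activated by calcitriol during compound treatment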); settings: HEK293T VDR-UAS-bla, beta-lactamase ratio, antagonist mode; series mostly up to 76.7 µM
# Sequence of Vitamin D3 receptor (Homo sapiens) (P11473 whole entry, looked up): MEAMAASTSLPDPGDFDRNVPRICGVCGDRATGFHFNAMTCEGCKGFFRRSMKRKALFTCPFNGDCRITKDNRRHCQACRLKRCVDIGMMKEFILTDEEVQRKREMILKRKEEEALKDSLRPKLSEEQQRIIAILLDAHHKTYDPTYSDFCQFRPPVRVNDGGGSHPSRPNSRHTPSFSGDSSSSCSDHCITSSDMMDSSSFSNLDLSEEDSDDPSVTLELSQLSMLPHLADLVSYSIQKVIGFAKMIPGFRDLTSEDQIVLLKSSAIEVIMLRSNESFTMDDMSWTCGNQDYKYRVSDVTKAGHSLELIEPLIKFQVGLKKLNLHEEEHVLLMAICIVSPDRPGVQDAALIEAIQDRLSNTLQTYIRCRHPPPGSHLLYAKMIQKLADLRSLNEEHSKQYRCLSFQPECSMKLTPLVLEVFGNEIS
# Summary of the method: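 VDR-UAS-bla HEK293T cells (2000/well, 2% charcoal-stripped FBS) were treated with titrated compounds plus 1-alpha,25-dihydroxyvitamin D3 (50 nM or 3 nM final) for 16 h at 37 C. CCF4 beta-lactamase fluorescence was read; Hill fits gave IC50.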
# [15] = target: Vitamin D3 receptor (Homo sapiens) (UniProt P11473); assay: qHTS assay for small molecule agonists of vitamin D receptor signaling (AID 588543; calls by dose curve); settings: HEK293T VDR-UAS-bla, beta-lactamase ratio, 16 h; series mostly up to 76.8 µM
# Summary of the method: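 Measured: β-lactamase reporter activity (CCF4, 405 nm excitation, 460/530 nm emission) in HEK293T VDR-UAS-bla cells after 16 h compound exposure at 37 °C. Normalization against 50 nM 1α,25-dihydroxyvitamin D3 and DMSO; Hill-fit EC50.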
# [16] = qHTS assay for small molecule activators of the p53 signaling pathway (AID 651743; active means well fitted activation curve with a large enough effect in the signal ratio, not every such curve was filed as active; the % refers to the signal ratio); settings: HCT-116 p53RE-bla, beta-lactamase FRET ratio, 16 h; activation: hits give high values
# Summary of the method: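 Cell-based beta-lactamase reporter (p53 response elements, HCT-116 background). After a 5-hour preincubation, cells received compound for 16 hours at 37 C; substrate development ran 2 hours at room temperature.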
# [17] = qHTS assay for small molecule activators of the nuclear factor-kappa B (NF-kB) signaling pathway (AID 651749; active means well fitted activation curve with a large enough effect in the signal ratio; the % refers to the signal ratio); settings: NF-kB-bla ME-180 cells, beta-lactamase FRET ratio, 16 h; activation: hits give high values
# Summary of the method: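 Screening used 2,000 ME-180 reporter cells per well exposed to pinned compound (23 nL) or DMSO; after 16 hr at 37C, beta-lactamase expression under NF-kB control was assessed through FRET.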
# [18] = target: Nuclear receptor ROR-gamma (Homo sapiens) (UniProt P51449); assay: qHTS assay for small molecule antagonists of the retinoid-related orphan receptor gamma (ROR-gamma) signaling pathway (AID 651802); settings: ROR-gamma antagonist cell reporter assay; series mostly up to 92.2 µM;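 further: luciferase reporter luminescence driven by ROR response element; nearly all actives have a fitted effect of over 60% in size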
# Sequence of Nuclear receptor ROR-gamma (Homo sapiens) (P51449 whole entry, looked up): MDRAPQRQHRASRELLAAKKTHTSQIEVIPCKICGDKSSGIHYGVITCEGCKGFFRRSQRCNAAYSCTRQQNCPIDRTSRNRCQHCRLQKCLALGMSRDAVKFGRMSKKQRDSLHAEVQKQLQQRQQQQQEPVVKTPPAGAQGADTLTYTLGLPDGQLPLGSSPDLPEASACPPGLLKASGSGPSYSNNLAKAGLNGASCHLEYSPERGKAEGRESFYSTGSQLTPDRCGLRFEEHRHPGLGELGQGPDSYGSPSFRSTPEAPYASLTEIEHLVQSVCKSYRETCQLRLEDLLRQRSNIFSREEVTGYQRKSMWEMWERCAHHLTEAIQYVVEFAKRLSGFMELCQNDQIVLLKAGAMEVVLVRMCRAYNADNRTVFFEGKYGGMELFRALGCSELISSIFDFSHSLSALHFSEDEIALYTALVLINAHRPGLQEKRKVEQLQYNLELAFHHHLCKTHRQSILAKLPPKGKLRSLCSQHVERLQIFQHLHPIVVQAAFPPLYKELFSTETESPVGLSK
# Summary of the method: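 CHO cells with TET-inducible ROR-gamma and RORE-luciferase reporter, dosed then doxycycline-induced. After 16 h at 37C, One-Glo luminescence read; decreased signal indicates antagonism.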
# [19] = target: Nuclear receptor subfamily 1 group I member 2 (Rattus norvegicus) (UniProt Q9R1A7); assay: qHTS assay for small molecule activators of the rat pregnane X receptor (rPXR) signaling pathway (AID 651751; call rule not given here); settings: rPXR reporter cells, luciferase (One-Glo), 24 h
# Sequence of Nuclear receptor subfamily 1 group I member 2 (Rattus norvegicus) (Q9R1A7 whole entry, looked up): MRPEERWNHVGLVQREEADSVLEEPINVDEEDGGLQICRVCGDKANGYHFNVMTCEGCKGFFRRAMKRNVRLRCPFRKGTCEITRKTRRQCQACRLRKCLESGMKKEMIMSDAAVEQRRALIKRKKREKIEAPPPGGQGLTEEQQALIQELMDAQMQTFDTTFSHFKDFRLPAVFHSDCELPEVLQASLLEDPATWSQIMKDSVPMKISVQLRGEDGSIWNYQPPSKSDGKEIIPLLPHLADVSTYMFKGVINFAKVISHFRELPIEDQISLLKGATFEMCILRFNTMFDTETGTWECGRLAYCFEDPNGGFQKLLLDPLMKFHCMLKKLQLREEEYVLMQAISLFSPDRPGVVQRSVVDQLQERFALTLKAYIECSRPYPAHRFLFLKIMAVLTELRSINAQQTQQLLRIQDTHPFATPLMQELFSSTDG
# [20] = qHTS assay for small molecule activators of the human pregnane X receptor (PXR) signaling pathway (AID 720659; call rule not given here); settings: DPX-2 HepG2 CYP3A4-luciferase, 24 h; series mostly up to 92.3 µM
SMILES,Potency [1],Potency [2],Potency [3],Potency [4],Potency [5],Potency [6],Potency [7],Potency [8],Potency [9],activation [10],activation [11],Potency [12],outcome [13],outcome [14],outcome [15],activation [16],activation [17],Potency [18],max response [19],outcome [20]
CC(=O)[O-].CC(=O)[O-].O.O.O.[Pb+2],inactive,inactive,inactive,inactive,inactive,33.5 µM (active) and 37.6 µM (active),inactive,–,–,–,–,–,–,–,–,–,–,–,–,–
CCCC(=O)Cl,–,inactive,inactive,inactive,inactive,–,inactive,inactive,inactive,0.327%,7.24%,inactive,inactive,inactive,inactive,-0.024%,-0.622%,inactive,-1.41%,inactive
COc1ccc(N)cc1,inactive,inactive,inactive,inactive,inactive,–,inactive,–,–,–,-7.51% and 3.18%,inactive,inactive,–,–,-2.17% and -1.84%,–,inactive,–,inactive
Nc1c(Cl)c(Cl)nc(C(=O)O)c1Cl,inactive,inactive,inactive,inactive,inactive,inactive,inactive,inactive,–,–,-2.38% and -16.4% and -2.51%,inactive,inactive,–,–,-3.11% and -9.55% and -6.83%,-0.763% and -1.51% and -1.13%,inactive,-1% and -3.34% and -1.89%,inactive
CCOP(=S)(OCC)Oc1ccc([N+](=O)[O-])cc1,10 µM (active) and 5.01 µM (active),inactive,inactive,inactive,inactive,inactive,inactive,–,–,–,1.36% and 0.403% and 5.24%,inactive,inactive,–,–,-1.79% and -1.31% and 2.7%,-1.46% and -0.889% and 0.819%,inactive,–,–
COc1ccc(C=O)cc1OC,inactive,inactive,inactive,inactive,inactive,inactive,inactive,inactive,inactive,–,–,–,inactive,–,–,-1.53% and 0.661%,–,inactive,-2.56% and 1.92%,inactive
S=C=Nc1cccc2ccccc12,–,inactive,inactive,inactive,inactive,47.3 µM (active),inactive,inactive,inactive,-1.78%,2.48%,inactive,inactive,inactive,inactive,3.44%,2.04%,inactive,5.78%,–
N#CCCCl,inactive,inactive,inactive,inactive,inactive,inactive,inactive,–,–,–,-5% and -0.386%,inactive,–,inactive,inactive,-0.742% and -1.01%,-0.282% and -0.0737%,inactive,-4.29% and -2.84%,inactive
Clc1nc(Cl)nc(Cl)n1,inactive,inactive,inactive,inactive,inactive,inactive,inactive,inactive,inactive,–,2.08% and -5.01%,inactive,inactive,inactive,inactive,-4.73% and -1.27%,0.499% and 0.444%,inactive,-1.06% and -1.98%,–
CC(=O)OC1C(=O)[C@]2(C)C(O)CC3OC[C@]3(OC(C)=O)C2[C@@H](OC(=O)c2ccccc2)[C@]2(O)CC(O)C(C)=C1C2(C)C (stereo partly drawn),inactive,–,–,–,–,–,–,–,–,–,–,–,–,–,–,–,–,–,–,–
COC(=O)NC(=S)Nc1ccccc1NC(=S)NC(=O)OC,inactive,inactive,–,inactive,inactive,37.6 µM (active),inactive,inactive,inactive,1.1% and -0.86%,7.06% and -4.28%,inactive,inactive,inactive,inactive,0% and 3.95%,0.272% and -1.52%,inactive,13.9% and 14.6%,–
CCCCCCCC(=O)Cl,inactive,inactive,inactive,inactive,inactive,–,inactive,inactive,inactive,0.289%,5.97%,inactive,inactive,–,–,-1.82%,-0.835%,inactive,5.82%,inactive
